Experimental data: PubChem BioAssay AID2125 (NMMLSC, 2009)
Unmarked numbers belong to inactive results.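 The calls were made as follows: active = combined score above 50, rising as EC50 falls below 10 µM and growth at top dose drops; inactive = the rest.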 Peptide text beside a SMILES is read from it. * marks the point of attachment. Cbz = O=C(OCc1ccccc1)*

Test system: YE3961
Experiment: growth inhibition of S. cerevisiae strain panel, profiling panel, 26S proteasome disassembly project, secondary panel, OD600 (AID 2125)
Conditions: growth OD600, 6-8 h, at 100 µM, stronger effect = lower value

## CC(=O)N1C(=O)C(=C2C=C(C)OC(C)=C2)c2ccccc21
  percent response (growth): 78.5%

## CC(C)C[C@@H](C=O)NC(=O)[C@H](CC(C)C)NC(=O)[C@H](CC(C)C)NC(=O)OCc1ccccc1 (Cbz-Leu-Leu-Leu-aldehyde)
  percent response (growth): 59%
